From PubChem
TTR transcr act = TTR transcription activation, primary screen; AID 1117267; SH-SY5Y TTR promoter Gaussia luciferase, luminescence; 100% = recombinant luciferase protein wells; activation, % at 16.7 µM; 92,000 compounds, 1.3% hits;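 active means activation above the mean of all tested compounds plus 3 SD, cut at about 9.5% in these data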;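 further: cells exposed to compounds for one day before reading; 0% = median of all test compound wells on the plate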
HuH7 TTR inh = counter-screen for TTR activators: TTR transcription inhibitors in HuH7 cells. shares compounds with TTR transcr act. HuH7 TTR promoter-Gaussia luciferase reporter, luminescence. inhibition, % at 16.7 µM. 1,100 compounds, 4% hits. AID 1117279;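 active means average inhibition above the solvent-only control wells' mean plus 3 SD, cut at about 15% in these data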;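 further: 0% = cells with DMSO only and 100% = cells with inhibitor control FD; inhibitors lower well luminescence so higher value means more inhibition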
TTR act confirm = human TTR transcription activation, confirmation; shares compounds with TTR transcr act; SHSY5Y TTR promoter Gaussia luciferase, luminescence; 100% = purified Lucia enzyme wells, no cells; activation, % at 16.7 µM; 1,100 tested, under 10 active; AID 1117280;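 active means mean activation above a set limit taken from the earlier primary screen, cut at about 11% in these data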;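 further: 0% = DMSO-treated cells and 100% = recombinant Lucia luciferase without cells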
* = called active by the depositor. Shown is part of a subset that was picked to be rich in hits.

For CCOC(=O)N1CCN(C(=O)Cn2nc(C)c3sc4ccccc4c3c2=O)CC1 the results were TTR transcr act -1.5.
For c1ccc(-c2nc3ccccn3c2-c2ccccc2)cc1 the results were TTR transcr act -1.2.
`Cc1ccc(NC(=O)C2CC(=O)N(c3ccccc3Cl)C2)cc1S(=O)(=O)N1CCOCC1` (stereo not given) gave TTR transcr act 0.9.
Cc1onc(-c2ccccc2)c1C(=O)Nc1cccc(S(=O)(=O)N2CCCCC2)c1 was read as TTR transcr act 1.1.
Screening C/C=C/C(=O)OCC(=O)Nc1ccc(OC)c(OC)c1 returned TTR transcr act 0.8.
For CCCC[C@H](C(=O)N(CC)c1ccccc1)[C@@H](O)c1ccc(C(C)=O)cc1 the results were TTR transcr act 0.8.
For CC(=O)c1ccc(NC(=O)CN2CCC(NC(=O)C3CCCCC3)CC2)cc1 the results were TTR transcr act 3.9.
Screening O=C(NCc1ccco1)C(c1ccccc1)N(CC1CCCO1)C(=O)Cn1nnc2ccccc21 (stereo not given) returned TTR transcr act 6.0.
For CC1CCCC(C)N1C(=O)CN1C(=O)c2ccccc2S1(=O)=O (stereo not given) the results were TTR transcr act 2.6.
Screening COC(=O)c1cc(C#N)c(=O)[nH]c1C returned TTR transcr act 0.3.
Screening CSCC[C@H](NC(=O)[C@H]1CC[C@H](CNC(=O)[C@@H]2CCCN2)CC1)C(=O)O returned TTR transcr act 0.5.
`CCOC(=O)[C@@H]1CSCCS(=O)(=O)N1C(=O)[C@H](Cc1ccccc1)NC(=O)OC(C)(C)C` gave TTR transcr act 4.3.
Cc1cc2nc(-c3ccccc3)c(CC3CCCCC3)n2c(C)c1Br was read as TTR transcr act 22.5*, HuH7 TTR inh -8.1 and TTR act confirm 0.7.
`O=C(CN1C2=NCCCN2c2ccccc21)c1cccs1` gave TTR transcr act 0.9.
O=C(CSc1nnc(CNC(=O)c2c(F)cccc2F)o1)Nc1ccc2c(c1)OCO2 was read as TTR transcr act -1.8.
Screening CCN(C(=O)c1ccc(Cl)c([N+](=O)[O-])c1)c1ccccc1 returned TTR transcr act 1.0.
`O=C(CSc1nnc(-c2cccs2)o1)NCc1ccco1` gave TTR transcr act 13.1*, HuH7 TTR inh -11.0 and TTR act confirm 1.4.
For Cc1cccc(OCC(=O)NNS(=O)(=O)c2ccccc2F)c1 the results were TTR transcr act 15.5*, HuH7 TTR inh -3.5 and TTR act confirm 1.8.
CC(C)CNC(=O)OCc1cn(Cc2cc(F)ccc2F)nn1 was read as TTR transcr act 1.9.
Screening Cc1cccc(OCC(=O)Nc2ccncc2)c1 returned TTR transcr act -2.0.
CN1CCN(C(=S)NCCc2ccccc2)CC1 was read as TTR transcr act 10.8*, HuH7 TTR inh -13.6 and TTR act confirm -0.6.
`Cc1ccccc1Nc1nc(N)nc(CSc2nnc(C)n2C)n1` gave TTR transcr act 2.2.
For CC(C)C[C@H](NC(C)(C)C(=O)NC1CCCCC1)C(=O)NCCc1c[nH]c2ccccc12 the results were TTR transcr act 1.5.
`CN1CCN(C(=O)C[C@H]2CC[C@H]3[C@@H](COC[C@@H](O)CN3C(=O)C3CCCC3)O2)CC1` gave TTR transcr act -0.3.
COc1ccc(C(C)=O)cc1COC(=O)c1ccc(OCc2c(C)noc2C)cc1 was read as TTR transcr act 1.3.
CC(C)CN1C(=O)C[C@@]2(C(=O)N(C)c3ccc(NS(=O)(=O)C4CCCCC4)cc32)C1c1ccccc1 (stereo not given in full) was read as TTR transcr act 2.0.
O=S(=O)(N/N=C/c1cccc(OC2CSC2)c1)c1ccccc1 was read as TTR transcr act 2.5.
For CN(C)CCNCc1ccccc1OC1CCCC1 the results were TTR transcr act 21.0*, HuH7 TTR inh -7.7 and TTR act confirm 0.4.
`O=C(Cc1ccc(Cl)cc1)Nc1cccc(-c2nnc(-c3ccco3)o2)c1` gave TTR transcr act -0.4.
`CCN(CC)S(=O)(=O)c1ccc(Cc2ncc(C(F)(F)F)cc2Cl)s1` gave TTR transcr act 9.9*, HuH7 TTR inh -10.9 and TTR act confirm -0.4.
For O=S(=O)(CC1NCCc2ccccc21)NCCc1ccccc1 (stereo not given) the results were TTR transcr act -0.5.
`CCCC(=O)NNC(=O)c1ccoc1C` gave TTR transcr act 16.8*, HuH7 TTR inh -8.8 and TTR act confirm -0.6.
For O=C(O)C1(C(=O)O)CCCC1 the results were TTR transcr act 1.5.
For CC(C)CC(NC(=O)C(Cc1ccc(OCc2ccccc2)cc1)NC(=O)OC(C)(C)C)C(N)=O (stereo not given) the results were TTR transcr act -3.2.
